Experimental data taken from the supplement of paper PMC8975748.
Where a name gives a salt, the structure may show the parent alone.

System: Saccharomyces cerevisiae BY4741 SeMeCo community
Assay: z-score of subpopulation abundance vs DMSO median, subpopulation auxotrophic for LUM; higher = larger share of this subpopulation than in DMSO controls
Conditions: 10 µM; 24 h; SM minimal medium; subpopulation (auxotrophy): LUM
Summary of the method: (§1)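 A Saccharomyces cerevisiae BY4741 community carried four plasmids, each restoring one auxotrophy and encoding a distinct fluorescent protein. It was pre-grown overnight to OD600 1.0, diluted to 0.3, and 70 µl was added to 384-well plates acoustically predosed with library drugs (10 µM final), then grown 24 h in minimal SM medium. Cells were paraformaldehyde-fixed and imaged by automated confocal microscopy, with single-auxotroph fluorescent strains setting thresholds and autofluorescence correction. Each subpopulation's abundance was scored as a z-score against the vehicle-well median.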

| SMILES | z-score of subpopulation abundance |
| --- | --- |
| CCC[S+]([O-])c1ccc2[nH]c(NC(=O)OC)nc2c1 (centres undefined) [Albendazole Oxide] | -0.65 |
| O=C(O)C1=C(CSc2nnnn2CS(=O)(=O)O)CS[C@@H]2[C@H](NC(=O)[C@H](O)c3ccccc3)C(=O)N12 [Cefonicid sodium] | -0.25 |
| O=C(O)CCCCCCCC(=O)O [Azelaic acid] | -0.32 |
| CN[C@H]1CC[C@@H](c2ccc(Cl)c(Cl)c2)c2ccccc21 [Sertraline HCl] | -1.09 |
| CN(C)CCCN1c2ccccc2Sc2ccccc21 [Promazine hydrochloride] | 0.25 |
| CC1(C)S[C@@H]2[C@H](NC(=O)[C@H](N)c3ccc(O)cc3)C(=O)N2[C@H]1C(=O)O [Amoxicillin trihydrate] | 0.38 |
| Cc1cccc(N(C)C(=S)Oc2ccc3ccccc3c2)c1 [Tolnaftate] | -0.11 |
| COc1ccc2cc([C@H](C)C(=O)O)ccc2c1 [Naproxen] | -0.97 |

System: Saccharomyces cerevisiae BY4741 SeMeCo community
Assay: z-score of subpopulation abundance vs DMSO median, subpopulation auxotrophic for HLUM; higher = larger share of this subpopulation than in DMSO controls
Conditions: 10 µM; 24 h; SM minimal medium; subpopulation (auxotrophy): HLUM
Summary of the method: as §1

| SMILES | z-score of subpopulation abundance |
| --- | --- |
| O=C(O)C1=C(CSc2nnnn2CS(=O)(=O)O)CS[C@@H]2[C@H](NC(=O)[C@H](O)c3ccccc3)C(=O)N12 [Cefonicid sodium] | 0.08 |
| O=C(O)CCCCCCCC(=O)O [Azelaic acid] | 1.13 |
| CN[C@H]1CC[C@@H](c2ccc(Cl)c(Cl)c2)c2ccccc21 [Sertraline HCl] | -0.97 |
| Cc1cccc(N(C)C(=S)Oc2ccc3ccccc3c2)c1 [Tolnaftate] | -1.09 |
| COc1ccc2cc([C@H](C)C(=O)O)ccc2c1 [Naproxen] | -0.08 |
| Fc1ccc([C@@H]2CCNC[C@H]2COc2ccc3c(c2)OCO3)cc1 [Paroxetine mesylate] | -0.05 |
